{"source": "the antibiotic and cytotoxicity screens of Wong et al. (2023)", "note": "Among all 39,000 compounds or so, about 3,300 (8.5%) were called active. The list comes from a sample in which actives are over-represented; it also holds similar structures and randomly drawn compounds."}
{"test_system": "HepG2", "experiment": "cytotoxicity call (relative viability < 0.9)", "details": "10 µM"}
{"smiles": "C[C@H]1CCCCO[C@H](CN(C)Cc2ccc(C(F)(F)F)cc2)[C@@H](C)CN([C@@H](C)CO)C(=O)c2cc(NS(=O)(=O)c3cccs3)ccc2O1", "cytotoxicity call": "inactive"}
{"smiles": "C[C@@H]1CCCCO[C@H](CN(C)C(=O)Nc2ccc(F)cc2)[C@H](C)CN([C@H](C)CO)C(=O)c2cc(NS(=O)(=O)c3ccccc3)ccc2O1", "cytotoxicity call": "inactive"}
{"smiles": "C[C@H]1CN([C@@H](C)CO)C(=O)c2cccc(NC(=O)c3ccc(-c4nccs4)cc3)c2O[C@H]1CN(C)C(=O)Nc1ccc(F)cc1", "cytotoxicity call": "inactive"}
{"smiles": "COc1cccc(NC(=O)N(C)C[C@H]2Oc3cc(C#Cc4ccncc4)ccc3S(=O)(=O)N([C@@H](C)CO)C[C@@H]2C)c1", "cytotoxicity call": "active"}
{"smiles": "C[C@@H]1CN([C@H](C)CO)C(=O)c2cc(NC(=O)Nc3ccccc3)ccc2O[C@H]1CN(C)Cc1ccc(Cl)c(Cl)c1", "cytotoxicity call": "inactive"}
{"smiles": "Cc1ccc(S(=O)(=O)Nc2ccc3c(c2)CC(=O)N([C@H](C)CO)C[C@H](C)[C@@H](CN(C)Cc2ccc(Cl)c(Cl)c2)O3)cc1", "cytotoxicity call": "inactive"}
{"smiles": "C[C@@H]1CCCCO[C@H](CN(C)C(=O)Cc2ccccc2)[C@@H](C)CN([C@@H](C)CO)C(=O)c2cc(NC(=O)Nc3ccc(C(F)(F)F)cc3)ccc2O1", "cytotoxicity call": "inactive"}
{"smiles": "Cc1noc(C)c1S(=O)(=O)N(C)C[C@@H]1Oc2ccc(NS(=O)(=O)c3cn(C)cn3)cc2CC(=O)N([C@H](C)CO)C[C@@H]1C", "cytotoxicity call": "inactive"}
{"smiles": "COc1ccc(NC(=O)N(C)C[C@@H]2OCCCC[C@@H](C)Oc3ccc(NS(=O)(=O)c4ccc(C)cc4)cc3C(=O)N([C@H](C)CO)C[C@@H]2C)cc1", "cytotoxicity call": "inactive"}
{"smiles": "COCC#Cc1cnc2c(c1)C(=O)N([C@H](C)CO)C[C@@H](C)[C@@H](CN(C)C(=O)CCN1CCCCC1)O2", "cytotoxicity call": "inactive"}
{"smiles": "C[C@H](CO)N1C[C@H](C)[C@@H](CN(C)Cc2ccc3c(c2)OCO3)OCCCC[C@H](C)Oc2ccc(NC(=O)C3CCCCC3)cc2C1=O", "cytotoxicity call": "inactive"}
{"smiles": "CCS(=O)(=O)N1C[C@]2(CCN(CC2)C(=O)Nc2c(noc2C)C)c2c(n(c3cc(ccc23)OC)C)[C@@H]1CO", "cytotoxicity call": "inactive"}
{"smiles": "NC[C@@H]1O[C@H](C23CC4CC(CC(C4)C2)C3)Cc2c1ccc(O)c2O", "cytotoxicity call": "inactive"}
{"smiles": "CCC(=O)OC1(C(=O)CCl)C(C)CC2C3CCC4=CC(=O)C=CC4(C)C3(F)C(O)CC21C", "note": "(configuration not stated)", "cytotoxicity call": "inactive"}
{"smiles": "C[C@@H]1CN([C@H](C)CO)C(=O)Cc2cc(NC(=O)CCCCCC(=O)Nc3ccccc3N)ccc2O[C@@H]1CN(C)Cc1ccc(C(F)(F)F)cc1", "cytotoxicity call": "active"}
{"smiles": "O=C(C[C@@H]1CC[C@H]2[C@@H](COC[C@@H](O)CN2S(=O)(=O)c2ccccc2Cl)O1)NCc1ccccc1Cl", "cytotoxicity call": "inactive"}
{"smiles": "C[C@@H]1CN([C@H](C)CO)C(=O)c2cc(NC(=O)Nc3ccccc3)ccc2O[C@@H](C)CCCCO[C@H]1CN(C)Cc1ccc2c(c1)OCO2", "cytotoxicity call": "inactive"}
{"smiles": "C[C@@H]1CN([C@@H](C)CO)C(=O)c2cccc(NC(=O)C3CCCCC3)c2O[C@H]1CN(C)C(=O)Nc1cccc2ccccc12", "cytotoxicity call": "inactive"}
{"smiles": "C[C@H](CO)N1C[C@H](C)[C@@H](CN(C)S(=O)(=O)c2ccc(Cl)cc2)Oc2ccc(NS(=O)(=O)c3cn(C)cn3)cc2C1=O", "cytotoxicity call": "inactive"}
{"smiles": "C[C@H]1CN([C@@H](C)CO)C(=O)c2cc(NC(=O)Nc3cccc4ccccc34)ccc2O[C@H]1CN(C)S(=O)(=O)c1ccccc1", "cytotoxicity call": "inactive"}
{"smiles": "C[C@@H]1CN([C@H](C)CO)C(=O)c2cc(NC(=O)CCN3CCOCC3)ccc2O[C@@H]1CN(C)S(=O)(=O)c1ccc(F)cc1", "cytotoxicity call": "inactive"}
{"smiles": "CC[C@H](C)[C@@H]([C@@H](CC(=O)N1CCC[C@H]1[C@H](OC)[C@@H](C)C(=O)N[C@@H](Cc1ccccc1)c1nccs1)OC)N(C)C(=O)[C@@H](NC(=O)[C@H](C(C)C)N(C)C)C(C)C", "cytotoxicity call": "active"}
{"smiles": "COc1ccc2c3c([nH]c2c1)[C@H](CO)N(C[C@]13CN(Cc2ccccc2)C1)S(=O)(=O)c1cn(cn1)C", "cytotoxicity call": "inactive"}
{"smiles": "N[C@H]1CCCN(Cc2cccc(O)c2)C1", "cytotoxicity call": "inactive"}
{"smiles": "O=C(Nc1ccno1)NN1CCOCC1", "cytotoxicity call": "inactive"}
{"smiles": "C[C@@H]1CCCCO[C@@H](CN(C)C(=O)Nc2ccccc2)[C@@H](C)CN([C@@H](C)CO)C(=O)c2cc(NC(=O)Nc3ccc(C(F)(F)F)cc3)ccc2O1", "cytotoxicity call": "active"}
{"smiles": "C[C@H](NC(=O)C[C@H]1C[C@@H]2c3cc(NC(=O)Nc4ccc(C(F)(F)F)cc4)ccc3O[C@@H]2[C@@H](CO)O1)c1ccccc1", "cytotoxicity call": "inactive"}
{"smiles": "C[C@H]1CN([C@@H](C)CO)C(=O)c2cc(C#Cc3ccccc3F)cnc2O[C@@H]1CN(C)C(=O)Cc1cccnc1", "cytotoxicity call": "inactive"}
{"smiles": "C[C@@H]1CCCCO[C@@H](CN(C)Cc2ccc3c(c2)OCO3)[C@@H](C)CN([C@@H](C)CO)C(=O)c2cc(NS(=O)(=O)c3ccc(F)cc3)ccc2O1", "cytotoxicity call": "active"}
{"smiles": "C[C@@H]1CCCCO[C@@H](CN(C)C(=O)Nc2ccc3c(c2)OCO3)[C@H](C)CN([C@H](C)CO)C(=O)c2cc(NC(=O)NC3CCCCC3)ccc2O1", "cytotoxicity call": "inactive"}
{"smiles": "C[C@@H]1CN([C@@H](C)CO)C(=O)c2cccc(NS(C)(=O)=O)c2O[C@H]1CN(C)C(=O)Nc1ccc(F)cc1", "cytotoxicity call": "inactive"}
{"smiles": "COc1ccc(S(=O)(=O)N(C)C[C@H]2OCCCC[C@H](C)Oc3ccc(NS(=O)(=O)c4cn(C)cn4)cc3C(=O)N([C@@H](C)CO)C[C@H]2C)cc1", "cytotoxicity call": "inactive"}
{"smiles": "C[C@@H]1CN([C@H](C)CO)C(=O)c2cccc(NC(=O)c3ccncc3)c2O[C@H]1CN(C)S(=O)(=O)c1cccs1", "cytotoxicity call": "inactive"}
{"smiles": "O=C(C=Cc1ccc(O)cc1)c1ccccc1O", "cytotoxicity call": "inactive"}
{"smiles": "NC(=NC(=O)N1CCOCC1)c1ccccc1", "cytotoxicity call": "inactive"}
{"smiles": "CO[C@@H](CN(C)C(=O)c1ccccc1F)[C@H](C)CN([C@@H](C)CO)S(=O)(=O)c1ccc(Cl)cc1", "cytotoxicity call": "inactive"}
{"smiles": "C[C@H](CO)N1C[C@H](C)[C@@H](CN(C)Cc2ccc(Cl)c(Cl)c2)Oc2ccc(NS(=O)(=O)c3ccc(Cl)cc3)cc2C1=O", "cytotoxicity call": "active"}
{"smiles": "C[C@H]1CN([C@@H](C)CO)C(=O)Cc2cc(NC(=O)Cc3ccccc3)ccc2O[C@@H]1CN(C)Cc1ccc(-c2ccccc2)cc1", "cytotoxicity call": "inactive"}
{"smiles": "C[C@H]1CN([C@@H](C)CO)C(=O)c2cc(NC(=O)Cn3cnnn3)ccc2O[C@H]1CN(C)Cc1ccc(Oc2ccccc2)cc1", "cytotoxicity call": "inactive"}
{"smiles": "Cc1ccc(S(=O)(=O)Nc2ccc3c(c2)CC(=O)N([C@H](C)CO)C[C@H](C)[C@H](CN(C)S(=O)(=O)c2ccccc2)O3)cc1", "cytotoxicity call": "inactive"}
{"smiles": "C[C@@H]1CN([C@@H](C)CO)C(=O)Cc2cc(NC(=O)Nc3ccc4c(c3)OCO4)ccc2O[C@H]1CN(C)C(=O)Nc1ccc(C(F)(F)F)cc1", "cytotoxicity call": "inactive"}
{"smiles": "CC(=O)NCCCC[C@@H]1NC(=O)[C@H]2C[C@@H](C(=O)NCCCC[N+](C)(C)C)[C@@H](c3ccc(O)cc3)N2C1=O", "cytotoxicity call": "active"}
{"smiles": "C[C@H]1CN([C@@H](C)CO)C(=O)CCCn2cc(nn2)CO[C@H]1CN(C)S(C)(=O)=O", "cytotoxicity call": "inactive"}
{"smiles": "C[C@@H]1CN([C@@H](C)CO)C(=O)Cc2cc(NC(=O)Nc3ccccc3)ccc2O[C@@H]1CN(C)Cc1ccc(C(F)(F)F)cc1", "cytotoxicity call": "active"}
{"smiles": "COc1ccc(S(=O)(=O)Nc2ccc3c(c2)[C@@H]2C[C@H](CC(=O)NCC4CC4)O[C@H](CO)[C@@H]2O3)cc1", "cytotoxicity call": "inactive"}
{"smiles": "C[C@@H]1CCCCO[C@H](CN(C)C(=O)c2ccccc2)[C@H](C)CN([C@@H](C)CO)C(=O)c2cc(NC(=O)Nc3ccc(C(F)(F)F)cc3)ccc2O1", "cytotoxicity call": "active"}
{"smiles": "C[C@@H]1CN([C@H](C)CO)C(=O)c2cc(NC(=O)CCC(F)(F)F)ccc2O[C@@H](C)CCCCO[C@@H]1CN(C)CC1CCCCC1", "cytotoxicity call": "inactive"}
{"smiles": "COc1ccc(CN(C)C[C@H]2OCCCC[C@H](C)Oc3ccc(NC(=O)CCC(F)(F)F)cc3C(=O)N([C@@H](C)CO)C[C@H]2C)cc1", "cytotoxicity call": "inactive"}
{"smiles": "C[C@@H]1CN([C@@H](C)CO)C(=O)c2cc(NC(=O)CCCCCC(=O)Nc3ccccc3N)ccc2O[C@@H]1CN(C)Cc1ccc(-c2ccccc2)cc1", "cytotoxicity call": "active"}
{"smiles": "CC(C)NC(=O)Nc1ccc2c(c1)C(=O)N([C@H](C)CO)C[C@H](C)[C@H](CN(C)S(C)(=O)=O)OCCCC[C@H](C)O2", "cytotoxicity call": "inactive"}
{"smiles": "COc1ccc(S(=O)(=O)Nc2ccc3c(c2)C(=O)N([C@@H](C)CO)C[C@@H](C)[C@@H](CN(C)C(=O)Nc2c(C)noc2C)OCCCC[C@@H](C)O3)cc1", "cytotoxicity call": "inactive"}
{"smiles": "Cc1ccc(S(=O)(=O)Nc2ccc3c(c2)C(=O)N([C@@H](C)CO)C[C@H](C)[C@H](CN(C)C(=O)Nc2cccc4ccccc24)O3)cc1", "cytotoxicity call": "inactive"}
{"smiles": "C[C@H](CO)N1C[C@H](C)[C@@H](CN(C)Cc2ccccc2)OCCCC[C@H](C)Oc2ccc(NC(=O)Nc3cccc4ccccc34)cc2C1=O", "cytotoxicity call": "inactive"}
{"smiles": "CN1C(=O)c2cc(NC(=O)c3ccc(C(F)(F)F)cc3)ccc2OC[C@@H]2O[C@@H](CC(=O)NC3Cc4ccccc4C3)CC[C@H]21", "cytotoxicity call": "inactive"}
{"smiles": "COC(=O)CC1C2(C)CC34OC5(C)OC6(C7C(=C(O)C(C)C)C(=O)OC(c8ccoc8)C7(C)C(OC(C)=O)C(OC(C)=O)C6(O5)C13C)C(OC(C)=O)C4(O)C2OC(=O)C(C)C", "note": "(configuration not stated)", "cytotoxicity call": "inactive"}
{"smiles": "CO[C@H]1CN(C)C(=O)c2cc(NS(=O)(=O)c3cn(C)cn3)ccc2OC[C@@H](C)N(Cc2cccc(F)c2)C[C@@H]1C", "cytotoxicity call": "inactive"}
{"smiles": "CCS(=O)(=O)Nc1ccc2c(c1)C(=O)N(C)[C@@H]1CC[C@H](CC(=O)N[C@H]3CCN(Cc4ccccc4)C3)O[C@@H]1CO2", "cytotoxicity call": "inactive"}
{"smiles": "C[C@H]1CCCCO[C@H](CN(C)C(=O)CCC(F)(F)F)[C@@H](C)CN([C@@H](C)CO)C(=O)c2cc(NS(=O)(=O)c3ccccc3)ccc2O1", "cytotoxicity call": "inactive"}
{"smiles": "C[C@@H]1CN([C@@H](C)CO)C(=O)CCCn2cc(nn2)CO[C@H]1CN(C)C(=O)Nc1ccnc(N2CCOCC2)c1", "cytotoxicity call": "inactive"}
{"smiles": "C[C@@H]1CN([C@@H](C)CO)C(=O)c2cc(NC(=O)Nc3ccc(F)cc3)ccc2O[C@@H]1CN(C)CC1CCCCC1", "cytotoxicity call": "inactive"}
{"smiles": "C[C@H]1CCCCO[C@@H](CN(C)Cc2ccc3c(c2)OCO3)[C@@H](C)CN([C@@H](C)CO)C(=O)c2cc(NC(=O)Nc3ccc4c(c3)OCO4)ccc2O1", "cytotoxicity call": "inactive"}
{"smiles": "C[C@H](CO)N1C[C@H](C)[C@@H](CN(C)S(=O)(=O)c2ccccc2F)Oc2ncc(C#Cc3ccncc3)cc2C1=O", "cytotoxicity call": "inactive"}
{"smiles": "C[C@@H]1CCCCO[C@H](CN(C)C(=O)Cc2ccccc2)[C@@H](C)CN([C@@H](C)CO)C(=O)c2cc(NC(=O)CCC(F)(F)F)ccc2O1", "cytotoxicity call": "inactive"}
{"smiles": "C[C@@H]1CN([C@H](C)CO)C(=O)Cc2cc(NC(=O)Nc3ccc4c(c3)OCO4)ccc2O[C@@H]1CN(C)Cc1ccc(C(F)(F)F)cc1", "cytotoxicity call": "active"}
{"smiles": "C[C@@H]1CCCCO[C@H](CN(C)C(=O)Nc2ccc(F)cc2)[C@@H](C)CN([C@@H](C)CO)C(=O)c2cc(NS(=O)(=O)c3ccc(Cl)cc3)ccc2O1", "cytotoxicity call": "active"}
{"smiles": "c1ccc(-c2cc(-c3ccccc3)n(-c3ccccc3)n2)cc1", "cytotoxicity call": "inactive"}
{"smiles": "NC(=O)CSCC(=O)Nc1ccccc1F", "cytotoxicity call": "inactive"}
{"smiles": "C[C@@H]1CN([C@H](C)CO)C(=O)Cc2cc(NC(=O)NC3CCCCC3)ccc2O[C@H]1CN(C)Cc1ccc(C(=O)Nc2ccccc2N)cc1", "cytotoxicity call": "inactive"}
{"smiles": "C[C@@H]1CN([C@@H](C)CO)C(=O)c2cc(NC(=O)Nc3ccc(C(F)(F)F)cc3)ccc2O[C@@H](C)CCCCO[C@@H]1CN(C)CC1CCCCC1", "cytotoxicity call": "active"}
{"smiles": "CS(=O)(=O)Nc1ccc2oc3c(OC(F)F)ccc(C(=O)Nc4c(Cl)cncc4Cl)c3c2c1", "cytotoxicity call": "inactive"}
{"smiles": "CCC(CC)C(=O)N1c2ccccc2Sc2ccccc21", "cytotoxicity call": "inactive"}
{"smiles": "CCO[C@@H]1OC(C(=O)N2CCN(Cc3ccc4c(c3)OCO4)CC2)=C[C@H](C)[C@H]1CCCOC(=O)NCCCCCC(=O)NO", "cytotoxicity call": "inactive"}
